Screens as filed in PubChem.
HT1080NT lethal = kills 2HG-producing HT-1080-NT fibrosarcoma cells. HT-1080-NT fibrosarcoma viability, CellTiter-Glo ATP luminescence, 48 h. AID 686970. 360,000 tested, 1.6% active. Potency, µM (doses to about 46.1 µM), without a hit: at the highest dose activity, negative = less viability, actives largely listed as cytotoxic;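 also: NT is the 2HG producing partner of a matched IDH1 knockdown line; 0% = DMSO-treated cells and -100% = media-only wells without cells; nearly all actives have a fitted effect of over 55% in size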
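Luminescent CellTiter-Glo readout after 48 hours of compound exposure at 37 degrees C defined viability of HT-1080-NT cells. Activity was normalized to DMSO wells and cell-free media wells; concentration-response curves were fitted and assigned curve classes.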
KB-3-1 tox = KB-3-1 parental cell cytotoxicity | KB-3-1 viability, CellTiter-Glo ATP luminescence, 72 h | Potency, µM (top dose mostly 46.1 µM), most hits filed as cytotoxic | 400,000 tested, 1.4% active; also: nearly all actives have a fitted effect of over 60% in size
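Cells are dispensed, compounds pinned in, plates held at 37 °C for 72 h, then CellTiter-Glo is added and luminescence read after 10 minutes. Cell line: parental KB-3-1 in phenol-red-free DMEM, 10% FBS.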
DT40 TDP1 no CPT = qHTS for Inhibitors of human tyrosyl-DNA phosphodiesterase 1 (TDP1): qHTS in cells in absence of CPT | 420,000 tested, 15% active | Potency, µM (highest dose often 46.2 µM), for inactives: at the top dose activity change, negative = growth inhibition, hits mostly inhibitors | DT40 Tdp1-/- hTDP1 cells, no CPT, ATP luminescence, 48 h; also: nearly all actives have a fitted effect of over 55% in size
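Chicken DT40 Tdp1-/- cells complemented with human TDP1, screened without camptothecin (DMSO vehicle only), 400 cells/well. Compounds pin-transferred, cells incubated at 37 °C for at least 48 hr. Growth read as ATP-dependent luminescence (CellTiter-Glo, 30 min at RT).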
KB-V1 MDR tox = kills drug-selected multidrug resistant KB-V1 cells; AID 1347076; Potency, µM (highest dose often 46.1 µM), actives largely listed as cytotoxic; KB-V1 MDR cells viability, CellTiter-Glo, 72 h; 400,000 tested, 3.4% active; also: nearly all actives have a fitted effect of over 60% in size
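KB-V1, DMEM (no phenol red) + 10% FBS; cpd pin-transferred, titration series; 72 h, 37 degrees C; CellTiter-Glo, luminescence. Data normalized, curve-fit.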
TDP1 cell CPT = growth inhibition of DT40 Tdp1-/-;hTDP1 cells with camptothecin (screen for TDP1 inhibitors); chicken DT40 Tdp1-/-;hTDP1 cells + 20 nM CPT, ATP luminescence, 48 h; Potency, µM (highest dose often 46.2 µM), without a hit: at the highest dose activity change, negative = growth inhibition, usual class: inhibitors; 420,000 tested, 12% active; also: nearly all actives have a fitted effect of over 55% in size
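Chicken DT40 Tdp1-/- cells complemented with human TDP1, 400 cells/well, exposed to compounds plus 20 nM camptothecin for at least 48 h at 37 C; viability read as ATP content by CellTiter-Glo luminescence.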
HT1080 IDH1KD tx = toxicity to HT-1080 IDH1 knockdown cells (counter line) | HT-1080 IDH1 knockdown viability, ATP luminescence, 48 h | Potency, µM (top dose mostly 46.1 µM), for the others: top-dose activity, negative = toxicity, usual class: cytotoxic | 360,000 tested, 2% active | AID 686971;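 also: 0% = DMSO wells and -100% = cell-free medium wells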
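Cytotoxicity counter-line: IDH1KD HT-1080, 48 h, CellTiter-Glo. Curves classed by r2, magnitude and activity.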
Numbers without * were called inactive; i = inactive; ? = inconclusive; / = not tested or not shown. In the library only some 19% were active in any assay of this set; here they are far more common. Calls follow the shape of the dose curve; as a rule, active = well fitted curve in the direction sought with a large enough effect; inconclusive = small, poorly fitted or top-dose-only effect, or another doubt; inactive = no such curve, though single readings can be large; an effect the other way counts as inactive or inconclusive. Unless noted, % is scaled to controls: 0 for no effect and ±100 for the full control effect; potency is read from the fitted curve at half-maximal effect.

SMILES	HT1080NT lethal	KB-3-1 tox	DT40 TDP1 no CPT	KB-V1 MDR tox	TDP1 cell CPT	HT1080 IDH1KD tx
CCc1cccc(NC(=O)Cn2c3[n+](c4ccc(C(F)(F)F)cc42)CCCCC3)c1	-13%	i	16µM*	?	?	-12%
COc1ccc(OC)c(NC(=O)C2CCN(S(=O)(=O)c3c(C)noc3/C=C/c3ccc(C)cc3)CC2)c1	/	i	?	i	-22%	/
COC(=O)CSc1nnc(CCc2ccccc2)n1C	22%	?	0%	?	-9%	22%
O=C(NCCCN1CCN(c2ccccc2)CC1)c1ccc2nc(CCc3ccccc3)oc2c1	/	/	4.6µM*	/	3.7µM*	/
O=[N+]([O-])c1cccc(C2NCC(c3ccccc3Cl)c3c2[nH]c2ccccc32)c1 (configuration not stated)	?	i	?	16µM*	?	26µM*
CCc1nnc(NC(=O)CSCc2cc(=O)c3ccc(C)cc3[nH]2)s1	/	i	-2%	?	-1%	/
CCOC(=O)c1ccccc1NC(=O)c1nc2nccc(C)n2n1	3%	i	18µM*	i	?	-1%
Cc1ccc(-n2cc(CNCCn3nc(C)cc3C)c(-c3ccc(F)cc3)n2)cc1	21µM*	i	23µM*	i	15µM*	?
COc1ccc(-c2nc(NCCN(C)C)nc3ccsc23)c(C)c1	?	i	?	i	?	?
O=S(=O)(NCCNC/C=C/c1ccc(Br)cc1)c1cccc2cnccc12	/	/	24µM*	/	19µM*	/
COc1ccc(S(=O)(=O)n2ccc(-c3ccc4c(c3)CCC(C)(C)O4)n2)cc1	-24%	i	?	12µM*	?	?
O=C(COC(=O)c1cnccn1)c1ccc([N+](=O)[O-])cc1	-1%	i	?	i	23µM*	-1%
COc1ccc(-n2ncc3c(N4CCN(c5cc(C)ccc5C)CC4)ncnc32)cc1	-1%	i	?	i	0%	2%
COc1ccc(N(C(=O)c2ccc3c(c2)OCO3)C2C=CS(=O)(=O)C2)c(OC)c1 (configuration not stated)	6%	i	-1%	?	4%	16%
CCN1C(=O)[C@H]2[C@@H](c3ccc(-c4ccc(C(C)=O)cc4)c(OC)c3)N3CCCC[C@@]3(C(=O)OC)[C@H]2C1=O	0%	i	16µM*	i	23µM*	-11%
CC1CCCN(CCCNS(=O)(=O)c2ccc3c(c2)CCN3C(=O)C2CC2)C1 (configuration not stated)	7%	i	3%	i	5%	8%
CN1CC(=O)N(CC(=O)Nc2ccc(Cl)c(C(F)(F)F)c2)c2ccccc2C1=O	/	i	?	i	?	/
O=C(/C=C/c1c(F)c(F)c(F)c(F)c1F)Nc1cccc([S+](=O)([O-])Nc2ccccc2F)c1	/	i	/	i	/	/
CC1(C(=O)NS(=O)(=O)c2ccc3ccccc3c2)CCN1C(=O)Cc1ccc(-c2ccccc2)cc1 (configuration not stated)	-3%	i	-17%	i	-9%	-3%
Cn1c(=O)c2c(ncn2Cc2nnc(N)s2)n(C)c1=O	3%	i	1%	i	1%	1%
CN(C)S(=O)(=O)n1cc(/C=C(\NC(=O)c2ccccc2F)C(=O)N2CCCC2)c2ccccc21	-10%	i	?	?	?	-16%
O=C(/C=C/c1ccc(F)cc1)Nc1ccc(S(=O)(=O)N2CCOCC2)cc1	12%	i	-5%	i	?	-1%
CN(Cc1ccc(Cl)cc1Cl)C(=O)c1cc(=O)c2ccccc2o1	-8%	i	23µM*	i	?	-16%
CCOC(=O)c1c(C=O)c(C)n(Cc2ccccc2Cl)c1C	0%	i	-15%	23µM*	-5%	-12%
CN(C)CCNC(=O)c1cccc2[nH]c(-c3ccncc3)nc12	-9%	i	13µM*	i	13µM*	?
SMILES	HT1080NT lethal	KB-3-1 tox	DT40 TDP1 no CPT	KB-V1 MDR tox	TDP1 cell CPT	HT1080 IDH1KD tx
CC(C)c1cccc(C(C)C)c1NC(=S)Nc1cccc(Cl)c1	7%	i	21µM*	?	?	0%
O=C(OCc1ccccc1C(F)(F)F)c1cc([N+](=O)[O-])ccc1N1CCOCC1	-6%	i	-10%	?	?	-25%
O=c1oc2c(-c3ccc([N+](=O)[O-])cc3)cc(O)cc2s1	-12%	i	?	i	?	-8%
COc1ccc(-c2oc3ncn4nc(COc5ccccc5)nc4c3c2-c2ccc(OC)cc2)cc1	-21%	i	?	i	-18%	-5%
COc1ccc(CNCc2c(C(=O)O)n(Cc3ccc(F)cc3)c3cc(C)ccc23)cc1OC	/	?	23µM*	i	21µM*	/
Cn1c(=O)c2c(-c3ccccc3)n(-c3ccccc3)cc2n(C)c1=O	5%	i	4.6µM*	i	3.7µM*	-6%
COc1ccc(C(=O)Nc2ccc(C(=O)N3CCC(C)CC3)cc2)cc1OC	2%	i	-7%	i	7%	5%
CCOc1ccc(NC(=O)Cn2cc(S(=O)(=O)NC)c(S(=O)(=O)NC)c2)cc1	/	i	-15%	i	-3%	/
O=C(Nc1cccc(C(F)(F)F)c1)c1ccc2nc(-c3ccco3)c(-c3ccco3)nc2c1	-13%	i	?	i	21µM*	0%
